Screening results deposited in PubChem BioAssay by Broad Institute.
T cruzi growth-1: inhibitors of T. cruzi proliferation; 5.9% of 77,000 active; inhibition, % at 8.34 µM; T. cruzi beta-gal in NIH3T3, GalScreen luminescence, 90 h; AID 624255;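 active = mean inhibition above about 93%, with at least 55% of replicates each passing it, limit read from the data, passing the limit was not always enough; inconclusive = only one of those two conditions holds; inactive = neither condition holds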
C diff growth: inhibitors of Clostridium difficile growth. Clostridium difficile clinical isolate growth, OD600, 24 h; hits give low values. growth activity, negative = inhibition, % at 16 µg/mL (by protocol). 0.25% of 86,000 active. AID 1259249;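 active = mean growth activity at or below -80% and every replicate also at or below -80%; inconclusive = mean at or below -80% but some replicate above -80%; inactive = mean growth activity above -80%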
Pf Dd2 inh: blocks growth of Plasmodium falciparum Dd2 parasites; P. falciparum Dd2 growth, SYBR Green, 72 h; hits give low values; activity change, % at 10 µM; 2.3% of 94,000 active; AID 1159554; in the data active = activity change below about -80%; inconclusive = no clear call, values can overlap the other calls
T cruzi growth-2: blocks T. cruzi growth in NIH3T3 host cells; shares compounds with T cruzi growth-1; T. cruzi beta-gal in NIH3T3, GalScreen luminescence, 90 h; inhibition, % at 8.35 µM; 72% of 5,600 active; AID 651739;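 active = mean replicate inhibition above about 95% and at least 55% of replicates individually reaching it, limit read from the data; inconclusive = only one of the two criteria is met; inactive = neither criterion is met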
T cruzi growth-3: inhibitors of T. cruzi proliferation | AID 651740 | shares compounds with T cruzi growth-1 | T. cruzi beta-gal in NIH3T3, GalScreen luminescence, 90 h | inhibition, % at 2.09 µM | 21% of 5,600 active;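 active = mean inhibition above about 95%, with at least 55% of replicates also reaching it, limit read from the data; inconclusive = meets just one of the two conditions; inactive = meets neither condition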
NIH3T3 tox: NIH/3T3 (mouse) viability loss; cytotoxicity (signal decrease), % at 8.35 µM; NIH/3T3 viability, CellTiter-Glo ATP luminescence, 90 h; 14% of 5,600 active; shares compounds with T cruzi growth-1;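 active = mean signal decrease across replicates above about 35% based on untreated-well scatter, with enough replicates individually passing, limit read from the data; inconclusive = no rule stated though some were filed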
3T3 cytotox 2: kills mouse NIH/3T3 fibroblasts; shares compounds with T cruzi growth-1; NIH/3T3 viability, CellTiter-Glo ATP luminescence, 90 h; inhibition, % at 24.9 µM; 56% of 5,600 active;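 active = mean loss of cell viability signal at or above a set limit, and enough replicates individually reaching it; inconclusive = meets only the mean limit or only the replicate share; inactive = meets neither condition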
A number is an active result; - = inactive; ? = inconclusive; . = no result given. Most compounds without a hit are left out; they make up all but 6.8% or so of the library.

SMILES | T cruzi growth-1 | C diff growth | Pf Dd2 inh | T cruzi growth-2 | T cruzi growth-3 | NIH3T3 tox | 3T3 cytotox 2
CO[C@@H]1CN(C)C(=O)c2ccc(NS(=O)(=O)c3ccccc3)cc2OC[C@H](C)N(Cc2ccccn2)C[C@H]1C | . | - | - | . | . | . | .
COc1ccc2c3c([nH]c2c1)[C@H](CO)N(S(=O)(=O)c1ccc(C)cc1)CC31CN(C(=O)Cc2cccnc2)C1 | . | - | - | . | . | . | .
C[C@H]1CN([C@@H](C)CO)C(=O)Cc2cc(NC(=O)Nc3ccccc3)ccc2O[C@@H]1CN(C)Cc1ccc2c(c1)OCO2 | - | - | - | . | . | . | .
O=C(C[C@@H]1CC[C@@H]2[C@H](COC[C@@H](O)CN2Cc2cccc(Cl)c2)O1)Nc1nccs1 | - | - | - | . | . | . | .
COc1ccccc1-c1ccc2c(c1)[C@H]1[C@H](CCN1C(=O)C1CCC1)[C@@H](CO)N2 | . | - | - | . | . | . | .
CCC(=O)Nc1ccc2c(c1)OC[C@H](C)N(Cc1ccccc1)C[C@H](C)[C@H](OC)CN(C)C2=O | - | - | - | . | . | . | .
COc1ccc(CNC(=O)C[C@H]2CC[C@@H](NS(=O)(=O)c3cccc(OC)c3)[C@H](CO)O2)cc1 | . | - | . | . | . | . | .
Cc1ccc(S(=O)(=O)N(C)C[C@@H]2OCCCC[C@H](C)Oc3ccc(N(C)C)cc3C(=O)N([C@@H](C)CO)C[C@H]2C)cc1 | ? | - | - | - | - | - | -
C[C@@H]1CN([C@@H](C)CO)S(=O)(=O)c2ccc(C#CC(C)(C)O)cc2O[C@H]1CN(C)C(=O)CC1CC1 | - | - | - | . | . | . | .
CC(C)C(=O)Nc1ccc2c(c1)C(=O)N(C)[C@@H]1CC[C@@H](CC(=O)NC3CCCC3)O[C@H]1CO2 | - | - | - | . | . | . | .
CN1CCN(C(=O)C[C@@H]2CC[C@H]3[C@@H](COC[C@H](O)CN3Cc3ccc(Oc4ccccc4)cc3)O2)CC1 | - | . | - | . | . | . | .
O=C(C1CCC1)N1CCCCN2[C@H](CO)[C@H](c3ccc(C#CC4CCCC4)cc3)[C@@H]2C1 | - | - | - | . | . | . | .
CCC(=O)Nc1ccc2c(c1)OC[C@H](C)N(C(=O)c1ccc(F)cc1)C[C@@H](C)[C@@H](OC)CN(C)C2=O | 104.5 | . | - | - | - | - | -
Cc1ccc(S(=O)(=O)N2C[C@@H](O)COC[C@@H]3O[C@@H](CC(=O)NCc4ccc(Cl)c(Cl)c4)CC[C@H]32)cc1 | - | . | - | . | . | . | .
O=C(Nc1ccc(C(F)(F)F)cc1)Nc1ccc2c(c1)[C@H]1C[C@@H](CC(=O)N3CCc4ccccc4C3)O[C@H](CO)[C@H]1O2 | ? | - | - | - | 112 | - | 40
COc1ccc(CN(C)C[C@@H]2OCCCC[C@H](C)Oc3ccc(NC(=O)Cc4ccccc4)cc3C(=O)N([C@H](C)CO)C[C@@H]2C)cc1 | - | - | - | . | . | . | .
COc1ccc(S(=O)(=O)N2C[C@H](O)COC[C@H]3O[C@@H](CC(=O)N[C@H]4CCN(Cc5ccccc5)C4)CC[C@@H]32)cc1 | ? | - | . | - | - | - | -
N#C[C@H]1[C@@H](c2ccc(C3=CCCCC3)cc2)[C@@H](CO)N1S(=O)(=O)c1cccc(F)c1 | 105 | - | - | 101 | - | 45 | 65
COCC(=O)Nc1ccc2c(c1)OC[C@H](C)N(CC1CC1)C[C@H](C)[C@@H](OC)CN(C)C2=O | . | - | - | . | . | . | .
COc1ccccc1-c1cnc2c(c1)C(=O)N([C@@H](C)CO)C[C@H](C)[C@H](CN(C)C(=O)CC1CC1)O2 | - | - | - | . | . | . | .
COc1ccccc1-c1cn(CC[C@H]2CC[C@H](NC(=O)C3CCC3)[C@H](CO)O2)nn1 | . | - | - | . | . | . | .
COc1ccc(NC(=O)Nc2cccc3c2O[C@@H](CN(C)Cc2ccc(Cl)c(Cl)c2)[C@H](C)CN([C@@H](C)CO)C3=O)cc1 | 116 | - | - | 99 | 102 | - | 53
O=C(c1ccc(F)cc1)N1CCCCN2[C@H](C1)[C@@H](c1ccc(-c3ccccc3)cc1)[C@@H]2CO | - | - | - | . | . | . | .
O=C([C@H]1[C@H](CO)[C@H]2Cn3c(ccc(-c4cccc(F)c4)c3=O)[C@H]2N1Cc1cocn1)N1CCCCC1 | ? | - | - | - | - | - | 24
C[C@@H](O)C#Cc1cnc2c(c1)C(=O)N([C@@H](C)CO)C[C@H](C)[C@H](CN(C)C(=O)Nc1ccc(F)cc1)O2 | - | - | - | . | . | . | .
SMILES | T cruzi growth-1 | C diff growth | Pf Dd2 inh | T cruzi growth-2 | T cruzi growth-3 | NIH3T3 tox | 3T3 cytotox 2
COc1ccc(S(=O)(=O)N(C)C[C@@H]2Oc3ccc(NC(=O)Cc4cn(C)c5ccccc45)cc3C(=O)N([C@@H](C)CO)C[C@@H]2C)cc1 | 102.0 | - | - | - | - | - | 46.4
COc1ccc(S(=O)(=O)N2C[C@@H](O)COC[C@H]3O[C@H](CC(=O)NCc4ccc(Cl)c(Cl)c4)CC[C@@H]32)cc1 | 129 | - | - | - | - | - | 43
COc1ccc(CN(C)C[C@@H]2Oc3ccc(NS(=O)(=O)c4ccc(Cl)cc4)cc3CC(=O)N([C@H](C)CO)C[C@H]2C)cc1 | 101 | - | - | 113 | - | - | -
CCCC#Cc1ccc([C@@H]2[C@H]3CN(Cc4ccncc4)CCCCN3[C@H]2CO)cc1 | ? | - | - | 96.5 | - | 36.6 | 105.7
COc1ccccc1C#Cc1ccc([C@H]2[C@H]3CN(C(=O)C4CCC4)CCCCN3[C@H]2CO)cc1 | - | - | - | . | . | . | .
CN(C)CC(=O)N[C@@H]1C[C@@H]2O[C@H](CO)CC[C@@H]2O[C@@H]1CCc1ccc(C2=CCCCC2)cc1 | . | - | - | . | . | . | .
C[C@H]1CCCCO[C@@H](CN(C)S(=O)(=O)c2ccc(F)cc2)[C@@H](C)CN([C@@H](C)CO)C(=O)c2cc(N(C)C)ccc2O1 | - | - | - | . | . | . | .
C[C@H](CO)N1C[C@H](C)[C@@H](CN(C)S(=O)(=O)c2cn(C)cn2)OCCCC[C@H](C)Oc2ccc(NC(=O)Nc3cccc4ccccc34)cc2C1=O | - | - | - | . | . | . | .
CCS(=O)(=O)N1CCCCN2[C@H](C1)[C@@H](c1ccc(-c3cccc(C#N)c3)cc1)[C@@H]2CO | - | - | - | . | . | . | .
C[C@H]1CN([C@@H](C)CO)C(=O)c2cc(NC(=O)C3CCCCC3)ccc2O[C@@H]1CN(C)Cc1ccc(Cl)c(Cl)c1 | - | - | - | . | . | . | .
O=C(C[C@H]1C=C[C@H](NC(=O)Cc2ccccn2)[C@H](CO)O1)NCCCN1CCOCC1 | - | . | - | . | . | . | .
C[C@H]1CN([C@@H](C)CO)S(=O)(=O)c2ccc(-c3cccc(C#N)c3)cc2O[C@@H]1CN(C)C(=O)Nc1ccccc1F | ? | - | - | - | - | - | 61
CCCC#Cc1cnc2c(c1)C(=O)N([C@H](C)CO)C[C@@H](C)[C@@H](CN(C)S(=O)(=O)c1cccc(OC)c1)O2 | 104 | - | - | 99 | - | 37 | 65
C[C@@H]1CCCCO[C@H](CN(C)S(=O)(=O)c2ccc(Cl)cc2)[C@@H](C)CN([C@H](C)CO)C(=O)c2cc(NS(=O)(=O)c3cccs3)ccc2O1 | - | - | . | . | . | . | .
Cc1noc(C)c1S(=O)(=O)Nc1ccc2c(c1)C(=O)N([C@H](C)CO)C[C@H](C)[C@@H](CN(C)CC1CCCCC1)OCCCC[C@@H](C)O2 | - | - | - | . | . | . | .
C[C@H](CO)N1C[C@H](C)[C@@H](CN(C)Cc2ccccc2C(=O)O)Oc2cc(-c3ccc(F)cc3)ccc2S1(=O)=O | . | - | - | . | . | . | .
